According to the OligoGym collection:

How the values were obtained:
Assay in all cases: pooled miR-30 sensor sort-seq; sequence = guide strand
Conditions in all cases: shRNA
RAI2 = target: RAI2
RAET1E = target: RAET1E
RANGAP1 = target: RANGAP1
RANBP9 = target: RANBP9
RBMY1E = target: RBMY1E
RDH8 = target: RDH8
RELA = target: RELA
REPS2 = target: REPS2
RECQL4 = target: RECQL4
RGS9 = target: RGS9
RGS6 = target: RGS6
RFX3 = target: RFX3
Note: reference of the scale not given here.

TTGTTGTGGATGGTACTGGAGG
sensor-assay potency score (higher = more potent) (RAI2): -0.912

TTTTCAGCCTTGACTTCGCCGC
sensor-assay potency score (higher = more potent) (RAI2): -0.377

TTACTGGTGACACTGTCGGTTC
sensor-assay potency score (higher = more potent) (RAET1E): -0.629

AATCTCTTTAATCACATCTTTA
sensor-assay potency score (higher = more potent) (RANGAP1): -1.26

TTGCTTGCAGCTCTCGTCCAAA
sensor-assay potency score (higher = more potent) (RANBP9): -0.93

TCGACAGAGACAATGACCTTGG
sensor-assay potency score (higher = more potent) (RAI2): -0.196

TTGACCATGTTGTTGTCACTGT
sensor-assay potency score (higher = more potent) (RAET1E): 0.253

TTGAGCTCTGGTGCGGAGCTTC
sensor-assay potency score (higher = more potent) (RAI2): -0.528

TTTCTTTCAAGTAAACTTGGGT
sensor-assay potency score (higher = more potent) (RANBP9): -0.134

TAGGAAGGCAGAGACCACCTTC
sensor-assay potency score (higher = more potent) (RANGAP1): 0.359

TAGCTGAACTTGTCCTTCGGGC
sensor-assay potency score (higher = more potent) (RANBP9): -0.541

TCATGATTAATTACTGTCCAGG
sensor-assay potency score (higher = more potent) (RAET1E): -0.855

TTTAACTTTATGCTCCGGTTTT
sensor-assay potency score (higher = more potent) (RAI2): -1.48

TTTACTGGTGACACTGTCGGTT
sensor-assay potency score (higher = more potent) (RAET1E): 0.119

AACTTGAGCTACCACATGCTTC
sensor-assay potency score (higher = more potent) (RBMY1E): -1.03

TTTCTCGGGAACTTCGACGATT
sensor-assay potency score (higher = more potent) (RBMY1E): -0.472

TTCTGCATGGCAGCAAGGCTGA
sensor-assay potency score (higher = more potent) (RDH8): -1.12

TTTACGTTTCTCCTCAATCCGG
sensor-assay potency score (higher = more potent) (RELA): -0.69

TGTTCTTCTGTTATCCTCCAGG
sensor-assay potency score (higher = more potent) (REPS2): -0.549

TTGACATAGTACTCGCGCTGTT
sensor-assay potency score (higher = more potent) (REPS2): -0.809

TTGAGCTCGGCAGTGTTGGGGG
sensor-assay potency score (higher = more potent) (RELA): 0.294

TATCTGTGCTCCTCTCGCCTGG
sensor-assay potency score (higher = more potent) (RELA): -1

TAGCACAGCAAAGTCTCGATGG
sensor-assay potency score (higher = more potent) (RECQL4): -0.495

TTGAGCGTGGTCAGCGGCGAGT
sensor-assay potency score (higher = more potent) (RDH8): -1.34

TTATTCTGCATTTTGGAGCCTC
sensor-assay potency score (higher = more potent) (RECQL4): 0.116

TTGACGAGACGGACAGCTCCGA
sensor-assay potency score (higher = more potent) (RDH8): -0.0536

TTCTGCAGGACAGATTCCCGTT
sensor-assay potency score (higher = more potent) (RECQL4): -0.459

TTCAGGAAACAAGACTCCTTGG
sensor-assay potency score (higher = more potent) (RECQL4): -0.807

TTCTATAGGAACTTGGAAGGGG
sensor-assay potency score (higher = more potent) (RELA): 0.628

TAGCCATTGATCTTGATGGTGG
sensor-assay potency score (higher = more potent) (RELA): -0.637

TAGAGTGGCAGCACGGTGGGGT
sensor-assay potency score (higher = more potent) (RECQL4): 0.669

TTGGGGACAGAAGCTGAGCTGC
sensor-assay potency score (higher = more potent) (RELA): -1.1

TATTTTCTCCAGAAGCGTCGGT
sensor-assay potency score (higher = more potent) (RECQL4): 0.184

TTGTGGTGAAGGAACCAGTGGC
sensor-assay potency score (higher = more potent) (RECQL4): 0.104

TTTCTGCACCTTGTCACACAGT
sensor-assay potency score (higher = more potent) (RELA): -0.991

TTGGTTGTGACTGTGGCACCAC
sensor-assay potency score (higher = more potent) (RECQL4): 0.278

TAAATATGGAATCTGAACCTTA
sensor-assay potency score (higher = more potent) (REPS2): -0.238

TCGAGTCGAGCTGATGACGTTG
sensor-assay potency score (higher = more potent) (RDH8): -0.883

TTCATCATCAAACTGCAGCTGC
sensor-assay potency score (higher = more potent) (RELA): 0.151

TCAATGATCTCCACATAGGGGC
sensor-assay potency score (higher = more potent) (RELA): -0.148

TCAAACTCGGTGACCACGGGGC
sensor-assay potency score (higher = more potent) (RDH8): -0.118

ATGAAGAGTCTGTTCATCCTTT
sensor-assay potency score (higher = more potent) (RDH8): 0.345

TTCTGTGATCTGGTGCAGCGTC
sensor-assay potency score (higher = more potent) (REPS2): -0.566

TTTCCTACAAGCTCGTGGGGGT
sensor-assay potency score (higher = more potent) (RELA): -0.0432

TACAGCTGAGACACTGGGCCAC
sensor-assay potency score (higher = more potent) (RDH8): 0.00741

TTACGTTTCTCCTCAATCCGGT
sensor-assay potency score (higher = more potent) (RELA): 0.444

TTGGTGTCAAAGACATTCTGCA
sensor-assay potency score (higher = more potent) (RDH8): 0.0313

TTTCTTCCGCCACTTCTGCTTC
sensor-assay potency score (higher = more potent) (RECQL4): -1.04

ATCACTGCACACGTCCAGCTGG
sensor-assay potency score (higher = more potent) (RDH8): -0.715

TTGAAAACGTTTGCCTTGCAGC
sensor-assay potency score (higher = more potent) (RECQL4): -0.47

AACAGCATCTGTGTCTTCCTCA
sensor-assay potency score (higher = more potent) (RECQL4): 0.181

TCGTTCTTGATGAACCTCCTTG
sensor-assay potency score (higher = more potent) (REPS2): -0.785

TTGAAGGCCAAGGTTGAGGAGG
sensor-assay potency score (higher = more potent) (RDH8): -0.704

TAGCGGATGTTGGTCTGTCGGC
sensor-assay potency score (higher = more potent) (RDH8): -1.33

ATCGTTGAAGATGACACCCTGC
sensor-assay potency score (higher = more potent) (RDH8): 0.0457

TTCTGCTTCATGTTGAGCCGTA
sensor-assay potency score (higher = more potent) (RECQL4): 0.124

TTGTCGGTGCACATCAGCTTGC
sensor-assay potency score (higher = more potent) (RELA): -0.891

TTCTTTTTGATATTTCGCTTGG
sensor-assay potency score (higher = more potent) (RGS9): -0.579

TTGGCTGAGTACATGCACCGGG
sensor-assay potency score (higher = more potent) (RGS6): 0.473

TACACCAAGACTAACAATCAAC
sensor-assay potency score (higher = more potent) (RFX3): -1.04
